Results as given in PubChem BioAssay (EPA / NIEHS).
Activity calls are given as the source filed them. Rule for the calls: active = hit-call score of the fitted dose curve at least 0.9, where 1 is the maximum; inactive = score below 0.9.

read-out: Cytochrome P450 (CYP2B6), CYP2B6 (gene 1555); assay: LTEA_HepaRG_CYP2B6: Life Technologies and Expression Analysis (LTEA) Assay for Cytochrome P450 (CYP2B6) using HepaRG (AID 2283481); conditions: mRNA level, 48 h; actives raise or lower the signal
Description: LTEA_HepaRG is a cell based, multiplexed-readout assay that uses HepaRG, a human liver cell line, with measurements taken at 48 hours after chemical dosing on a 96-well plate.LTEA_HepaRG_CYP2B6 is one of 102 assay component(s) measured in the LTEA HepaRG cell culture assay. It is a marker of NR mediated metabolism.Data from the assay component LTEA_HepaRG_CYP2B6 was analyzed into 1 endpoint. This assay endpoint, LTEA_HepaRG_CYP2B6, was analyzed with bidirectional fitting relative to DMSO as the negative control and baseline of activity. Using a type of inducible reporter, measures of mRNA induction for gain or loss-of-signal activity can be used to understand regulation of transcription factor activity. To generalize the intended target to other relatable targets, this assay endpoint is annotated to the cyp intended target family, where the subfamily is xenobiotic metabolism.
A total of 1060 chemcials from the ToxCast library were tested in eight-point concentration-response experiments. Cell culture and cytotoxicity assays were conducted at Thermo Fisher Scientific's Custom Services facility (Madison, WI). A single lot of human HepaRG cells (Thermo Fisher Scientific, Frederick, MD) was used for the cell culture experiments. 96-well format collagen type I coated plates of human HepaRG cells were prepared using established methods. Briefly, cryopreserved HepaRG cells were thawed, plated at a density of approximately 100,000 cells/well in HepaRG Thaw, Plate, and General Purpose media (HPRG770, Thermo Fisher Scientific), and incubated for 48 hours. 0.5% DMSO was selected as vehicle control to balance the requisite need of DMSO in HepaRG cultures to maintain differentiation (for example, baseline metabolism, proportions of hepatocytes vs. cholangiocytes), while enabling further hepatic receptor pathway activation (for example, PXR and CAR) in response to chemical exposure. 48 hours after plating, the culture medium was replaced with HepaRG Serum-Free Incudtion Media. Cells were exposed to each test chemical in duplicate and maintained in CO2 incubators for another 48 hours. Chemical plates were thawed to room temperature and 200x concentrations of treatment groups were prepared. 8-point conentration-reponse curves were made with the highest exposure at 100 uM, followed by half-log dilutions, all in 0.5% DMSO. Each test plate contained variouse controls, induction positive controls (1mM phenobarbital), cytotoxicity positive controls ([…] aflatoxin B1), vehicle controls (0.5% DMSO), and total lysis controls (0.5% DMSO). Cell morphology images were taken using an Essen IncuCyte FLR automated microscope, with six 96-well plates imaged in about 24 minutes. Images were captured and exported and JPEG files. Spent culture media was transfered to black-well plates for the LDH assay, and remaining media was sorted at -80 C for later use. Cells were treated with RLT buffer and frozen until shipped for gene expression analysis. Total RNA was isolated from the cell suspension in 75 uL of Buffer RLT (Qiagen, Germantown, MD 20874) by Quintiles/Expression Analysis (Durham, NC) using a custom isolation procedure. Total RNA from each plate well was transferred to a preamplification plate. Fluidigm's 96.96 Dynamic ArrayTM (Fluidigm, Amsterdam, the Netherlands) technology was used for gene expression analyses by quantitative reverse transcription polymerase chain reaction (qRT-PCR, performed by Quintiles/Expression Analysis, Durham, NC)89. Standard TaqManTM Assays (Applied Biosystems/ThermoFisher Scientific, Foster City, CA) were used to assess the expression of 93 genes selected based on their selectivity and sensitivity to important hepatic receptors known to be modulated by environmental chemicals; importance in human hepatocyte functionality; and hepatotoxicity. […]

Question: `CCOC(=O)C(C)(C)Oc1ccc(Cl)cc1` was tested. Which outcome did it give?
Answer: Its outcome is “inactive”.

Question: How did the outcome turn out when `CCCCCCCCCCO` was run?
Answer: The outcome was “inactive”.

Question: For `Cc1ccc(C(C)C)c(O)c1`, which outcome is on record?
Answer: The outcome was “inactive”.

Question: For `COc1ccc(S(=O)(=O)N2C(=O)[C@@](c3ccccc3OC)(N3C[C@H](O)C[C@H]3C(=O)N(C)C)c3cc(Cl)ccc32)c(OC)c1`, which AC50 is on record?
Answer: The AC50 was 28.9 µM (active).

Question: With `CNCc1cc(F)ccc1Oc1ccc(Cl)c(Cl)c1` as the compound, how does the outcome read?
Answer: The outcome was “inactive”.

Question: With `C1CCC(SSC2CCCCC2)CC1` as the compound, how does the outcome read?
Answer: The outcome was “inactive”.

Question: Which outcome does the source give for `CNC(=O)[C@H]1O[C@@H](n2cnc3c(NCc4cc(Cl)ccc4OCc4cc(C)no4)ncnc32)[C@H](O)[C@@H]1N` here?
Answer: The outcome was “inactive”.

Question: How did the AC50 turn out when `CC(C)c1ccc(C(=O)N=C(N)N)cc1S(C)(=O)=O` was run?
Answer: Its AC50 is 0.464 µM (active).

Question: For `Nc1ccc2c(c1)C(=O)c1ccccc1C2=O`, which AC50 is on record?
Answer: The AC50 was 11.3 µM (active).

Question: `CCCCC(CC)COC(=O)CC(C(=O)OCC(CC)CCCC)S(=O)(=O)O` (stereo not given) was tested. Which AC50 did it give?
Answer: The AC50 was 15.8 µM (active).

Question: With `CCOc1ccc2c(c1)C(C)=CC(C)(C)N2` as the compound, how does the AC50 read?
Answer: Its AC50 is 0.551 µM (active).

Question: How did the outcome turn out when `Nc1nc(N)c2nc(CNc3ccc(C(=O)N[C@@H](CCC(=O)O)C(=O)O)cc3)cnc2n1` was run?
Answer: The outcome was “inactive”.

Question: For `Cc1cccc(Nc2cc(Cl)nc(SCC(=O)O)n2)c1C`, which AC50 is on record?
Answer: The AC50 was 65.4 µM (active).

Question: How did the outcome turn out when `CC(=O)C(C)=CC1C(C)=CCCC1(C)C` (stereo not given) was run?
Answer: The outcome was “inactive”.

Question: With `FC(F)(F)C(F)(F)C(F)(F)C(F)(F)C(F)(F)C(F)(F)CCI` as the compound, how does the outcome read?
Answer: The outcome was “inactive”.

Question: For `CCCc1cc(=O)[nH]c(=S)[nH]1`, which outcome is on record?
Answer: Its outcome is “inactive”.

Question: For `Oc1ccc2ccccc2c1N=Nc1ccccc1`, which AC50 is on record?
Answer: Its AC50 is 31.5 µM (active).

Question: How did the outcome turn out when `CCCCOC(=O)CCCCCCCCC(=O)OCCCC` was run?
Answer: The outcome was “inactive”.

Question: With `CN1CCN(Cc2cc(-c3ccc4[nH]c(=O)oc4c3)co2)[C@@H](c2ccc(F)cc2)C1` as the compound, how does the AC50 read?
Answer: The AC50 was 86.7 µM (active).

Question: For `CC1=C(/C=C/C(C)=C/C=C/C(C)=C/CO)C(C)(C)CCC1`, which AC50 is on record?
Answer: Its AC50 is 26.7 µM (active).

Question: How did the outcome turn out when `Cc1c(C(=O)O)c(O)cc2c1C(=O)c1c(O)c([C@@H]3O[C@H](CO)[C@@H](O)[C@H](O)[C@H]3O)c(O)c(O)c1C2=O` was run?
Answer: The outcome was “inactive”.

Question: For `CCCCc1ccc2c(n1)[C@@H](c1ccc(OC)cc1C[C@H](C)C(=O)O)[C@H](C(=O)O)[C@H]2c1ccc2c(c1)OCO2`, which outcome is on record?
Answer: The outcome was “inactive”.

Question: With `COc1cc(S(=O)(=O)O)c(C)cc1N=Nc1c(O)ccc2cc(S(=O)(=O)O)ccc12` as the compound, how does the outcome read?
Answer: The outcome was “inactive”.

Question: `COc1cc(C=O)ccc1O` was tested. Which outcome did it give?
Answer: The outcome was “inactive”.

Question: Which AC50 does the source give for `Cc1ccc(N(C)C)cc1` here?
Answer: Its AC50 is 50 µM (active).

Question: `NCC1(Cc2noc(=O)[nH]2)CCCCC1` was tested. Which outcome did it give?
Answer: The outcome was “inactive”.

Question: Which outcome does the source give for `Cc1cc(=O)[nH]c(=S)[nH]1` here?
Answer: The outcome was “inactive”.

Question: `C=CCc1ccc(O)c(OC)c1` was tested. Which outcome did it give?
Answer: Its outcome is “inactive”.

Question: `CCCCCCCCCCCCCO` was tested. Which outcome did it give?
Answer: Its outcome is “inactive”.

Question: For `Cc1cc(NC(=O)C(=O)O)cc(C)c1Oc1ccc(O)c2c1CCC2`, which AC50 is on record?
Answer: Its AC50 is 0.00316 µM (active).

Question: Which outcome does the source give for `Clc1cc(Cl)c(Cl)cc1Cl` here?
Answer: The outcome was “inactive”.

Question: Which AC50 does the source give for `Cc1ccc2ncccc2c1` here?
Answer: The AC50 was 13.2 µM (active).

Question: How did the AC50 turn out when `CN[C@H]1CC[C@@H](c2ccc(Cl)c(Cl)c2)c2ccc(S(N)(=O)=O)cc21` was run?
Answer: Its AC50 is 11.4 µM (active).

Question: How did the AC50 turn out when `Nc1ccccc1N` was run?
Answer: Its AC50 is 69 µM (active).

Question: For `Cc1ccccc1Cl`, which outcome is on record?
Answer: Its outcome is “inactive”.

Question: Which outcome does the source give for `CCCCCCCCCCC` here?
Answer: The outcome was “inactive”.

Question: How did the AC50 turn out when `COc1ccc(C)cc1N` was run?
Answer: Its AC50 is 25.6 µM (active).

Question: With `CC(=O)Oc1ccccc1C(=O)O` as the compound, how does the outcome read?
Answer: Its outcome is “inactive”.

Question: With `CCCCCCC(=O)OCC` as the compound, how does the AC50 read?
Answer: The AC50 was 6.44 µM (active).

Question: `CC(=O)OC/C=C(\C)CCC=C(C)C` was tested. Which outcome did it give?
Answer: Its outcome is “inactive”.
